# Changes are numbered by the printed parent chain.
# How the values were obtained:
# Assay in all cases: yeast three-hybrid, YBZ-1, SC-Leu-His + 0.5 mM 3-AT, 4 days
# Conditions in all cases: tags: N-Gal4 AD-HA kept; label: inside an RPR1-promoter hybrid RNA with tandem MS2 sites; ssRNA
# PUM1 PUF domain R6-QWM = target: T1, PUM1 PUF domain R6-QWM (Homo sapiens, UniProt Q14671 828-1176, N1043Q;Y1044W;Q1047M)
# T1 sequence: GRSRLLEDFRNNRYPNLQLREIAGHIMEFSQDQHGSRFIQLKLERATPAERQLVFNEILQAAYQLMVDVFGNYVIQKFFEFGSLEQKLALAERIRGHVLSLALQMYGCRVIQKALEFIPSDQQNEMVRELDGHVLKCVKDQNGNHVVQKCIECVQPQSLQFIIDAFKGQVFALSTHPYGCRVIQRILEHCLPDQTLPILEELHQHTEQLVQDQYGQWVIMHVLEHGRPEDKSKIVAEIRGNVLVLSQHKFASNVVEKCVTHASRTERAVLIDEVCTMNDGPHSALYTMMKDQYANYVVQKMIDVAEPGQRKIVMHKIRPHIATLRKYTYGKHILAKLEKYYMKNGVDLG
# Outline: (§1)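 A centromeric plasmid in strain YBZ-1 co-expressed Pumilio-1 PUF domain libraries, randomized at the three base-contacting residues of each repeat, with matching RNA elements; the strain carries a LexA–MS2 coat fusion and a HIS3 reporter. After four days on SC-Leu (input) or SC-Leu-His + 0.5 mM 3-AT (selection), the repeat regions were PCR-amplified and Illumina-sequenced. The interaction score is the log change in variant frequency from input to selection, using log2 and a pseudocount of 1 where absent.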
# PUM1 PUF domain R3-CFG = PUM1 PUF domain R3-CFG (Homo sapiens, UniProt Q14671 828-1176, R936F;Q939G)
# Outline: as §1
# PUM1 PUF domain R3-VNE = PUM1 PUF domain R3-VNE (Homo sapiens, UniProt Q14671 828-1176, C935V;R936N;Q939E)
# Outline: as §1
# PUM1 PUF domain R5-MSR = PUM1 PUF domain R5-MSR (Homo sapiens, UniProt Q14671 828-1176, C1007M;R1008S;Q1011R)
# Outline: as §1
# PUM1 PUF domain R8-RKR = PUM1 PUF domain R8-RKR (Homo sapiens, UniProt Q14671 828-1176, N1122R;Y1123K;Q1126R)
# Outline: as §1
# PUM1 PUF domain R3-LYS = PUM1 PUF domain R3-LYS (Homo sapiens, UniProt Q14671 828-1176, C935L;R936Y;Q939S)
# Outline: as §1
# PUM1 PUF domain R1-RMT = PUM1 PUF domain R1-RMT (Homo sapiens, UniProt Q14671 828-1176, S863R;R864M;Q867T)
# Outline: as §1
# PUM1 PUF domain R3-QPE = PUM1 PUF domain R3-QPE (Homo sapiens, UniProt Q14671 828-1176, C935Q;R936P;Q939E)
# Outline: as §1
# PUM1 PUF domain R6-SHE = target: T2, PUM1 PUF domain R6-SHE (Homo sapiens, UniProt Q14671 828-1176, N1043S;Y1044H;Q1047E)
# T2 sequence: T1 sequence with Q216S, W217H, M220E
# Outline: as §1
# PUM1 PUF domain R5-RMK = PUM1 PUF domain R5-RMK (Homo sapiens, UniProt Q14671 828-1176, C1007R;R1008M;Q1011K)
# Outline: as §1
sequence,measurement,setting,value
GGCUAGAACUAGUGGAUCCCCCGGCGCCCGGCGGCUCGAGCCCGGGUAAGUGAAAAUAGUCUGCAUGCCGCCGGGCGCCAUGCCUGCAGGUCGACUCUAGAAAACAUG,binding signal,PUM1 PUF domain R6-QWM,4.68 log2 enrichment (interaction score)
GGCUAGAACUAGUGGAUCCCCCGGCGCCCGGCGGCUCGAGCCCGGGUAAGUGUAAGUAGUCUGCAUGCCGCCGGGCGCCAUGCCUGCAGGUCGACUCUAGAAAACAUG,binding signal,PUM1 PUF domain R3-CFG,1.61 log2 enrichment (interaction score)
same,binding signal,PUM1 PUF domain R3-VNE,0.75 log2 enrichment (interaction score)
GGCUAGAACUAGUGGAUCCCCCGGCGCCCGGCGGCUCGAGCCCGGGUAAGUGUAAAUAGUCUGCAUGCCGCCGGGCGCCAUGCCUGCAGGUCGACUCUAGAAAACAUG,binding signal,PUM1 PUF domain R5-MSR,1 log2 enrichment (interaction score)
same,binding signal,PUM1 PUF domain R3-CFG,3.86 log2 enrichment (interaction score)
same,binding signal,PUM1 PUF domain R3-VNE,3.16 log2 enrichment (interaction score)
same,binding signal,PUM1 PUF domain R8-RKR,3.9 log2 enrichment (interaction score)
same,binding signal,PUM1 PUF domain R3-LYS,4.77 log2 enrichment (interaction score)
GGCUAGAACUAGUGGAUCCCCCGGCGCCCGGCGGCUCGAGCCCGGGUAAGUGUAAAUGGUCUGCAUGCCGCCGGGCGCCAUGCCUGCAGGUCGACUCUAGAAAACAUG,binding signal,PUM1 PUF domain R1-RMT,1.2 log2 enrichment (interaction score)
GGCUAGAACUAGUGGAUCCCCCGGCGCCCGGCGGCUCGAGCCCGGGUAAGUGUAAUUAGUCUGCAUGCCGCCGGGCGCCAUGCCUGCAGGUCGACUCUAGAAAACAUG,binding signal,PUM1 PUF domain R3-QPE,2.87 log2 enrichment (interaction score)
same,binding signal,PUM1 PUF domain R3-CFG,2.06 log2 enrichment (interaction score)
same,binding signal,PUM1 PUF domain R3-LYS,5.78 log2 enrichment (interaction score)
GGCUAGAACUAGUGGAUCCCCCGGCGCCCGGCGGCUCGAGCCCGGGUAAGCGUAAAUAGUCUGCAUGCCGCCGGGCGCCAUGCCUGCAGGUCGACUCUAGAAAACAUG,binding signal,PUM1 PUF domain R8-RKR,5.43 log2 enrichment (interaction score)
GGCUAGAACUAGUGGAUCCCCCGGCGCCCGGCGGCUCGAGCCCGGGUAAGUGGAAAUAGUCUGCAUGCCGCCGGGCGCCAUGCCUGCAGGUCGACUCUAGAAAACAUG,binding signal,PUM1 PUF domain R6-SHE,4.66 log2 enrichment (interaction score)
GGCUAGAACUAGUGGAUCCCCCGGCGCCCGGCGGCUCGAGCCCGGGUAAGUGUCAAUAGUCUGCAUGCCGCCGGGCGCCAUGCCUGCAGGUCGACUCUAGAAAACAUG,binding signal,PUM1 PUF domain R5-MSR,3.83 log2 enrichment (interaction score)
same,binding signal,PUM1 PUF domain R5-RMK,2.87 log2 enrichment (interaction score)
GGCUAGAACUAGUGGAUCCCCCGGCGCCCGGCGGCUCGAGCCCGGGUAAGUGUAAAUUGUCUGCAUGCCGCCGGGCGCCAUGCCUGCAGGUCGACUCUAGAAAACAUG,binding signal,PUM1 PUF domain R1-RMT,3.66 log2 enrichment (interaction score)

# From paper PMC8384837, “Expanding the binding specificity for RNA recognition by a PUF domain”
